This is part of a sample that, as a whole, favours compounds with a hit. Of some 83,000 tested, about 20% had one in any assay.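 Results are percent growth after 48 hours of single-concentration exposure. 100 means growth as in untreated cells, lower positive values show inhibition; negative values down to -100 show cell death.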 Activity calls are given as the source filed them. The calls were made as follows: active = growth percent below 10; inactive = the rest.
How the values were obtained:
Assay in all cases: NCI-60 one-dose screen, 48 h (100 = growth as untreated, 0 = no growth, -100 = all killed)
Settings in all cases: 10 µM unless noted
[1] = system: DU-145 prostate
[2] = system: K-562 leukemia
[3] = system: MALME-3M melanoma
[4] = system: MDA-MB-231 breast
[5] = system: RXF 393 renal
[6] = system: SF-268 CNS
[7] = system: SF-295 CNS
[8] = system: SF-539 CNS
[9] = system: UACC-257 melanoma
[10] = system: M14 melanoma
[11] = system: HCT-15 colon
[12] = system: HT29 colon
[13] = system: SNB-19 CNS
[14] = system: U251 CNS
[15] = system: PC-3 prostate
[16] = system: SK-MEL-5 melanoma
[17] = system: UACC-62 melanoma
[18] = system: LOX IMVI melanoma
[19] = system: SNB-75 CNS
[20] = system: SK-MEL-28 melanoma

Measured: growth

COc1ccc(-c2nn(-c3ccccc3)cc2/C=C/C(=O)OCc2cn(-c3ccc(F)c(Cl)c3)nn2)cc1
inactive: [1] 97.2% | [2] 69.7% | [3] 59% | [4] 56.9% | [5] 68.4% | [6] 77.4% | [7] 97.3% | [8] 98.7% | [9] 92.9% | [10] 97.6% | [11] 88.5% | [12] 103% | [13] 85% | [14] 101% | [15] 60.5% | [16] 83.3% | [17] 80% | [18] 78.9%

Cn1c2c(Cl)c(Cl)ccc2c2ccn3c(=O)c4ccccc4nc3c21
inactive: [1] 120% | [2] 109% | [3] 102% | [4] 99.5% | [5] 117% | [6] 105% | [7] 102% | [8] 95.7% | [9] 97% | [10] 101% | [11] 102% | [12] 105% | [19] 91.6% | [14] 100% | [15] 101% | [16] 95.2% | [18] 104% | [20] 117%

Cc1ccc2c(c1)C(=O)/C(=C/c1ccc(OCC(=O)c3ccccc3)cc1)O2
inactive: [1] 107% | [2] 106% | [3] 114% | [4] 84% | [5] 89% | [6] 101% | [7] 78.8% | [8] 92.9% | [9] 90.1% | [10] 95.8% | [11] 75.3% | [12] 101% | [19] 109% | [14] 99.1% | [16] 86.9% | [18] 102% | [20] 112%

O=C(/C=C\c1ccc2ccccc2n1)c1cc(Cl)ccc1O
inactive: [1] 93.3% | [2] 79.4% | [3] 80.5% | [4] 78.3% | [5] 84.2% | [6] 71.6% | [7] 69.9% | [8] 87.2% | [9] 84.9% | [10] 84.6% | [11] 73.6% | [12] 71.6% | [19] 90.6% | [14] 44.3% | [15] 90.9% | [16] 97% | [18] 40.8% | [20] 99.6%

CCN(CC)Cc1cc(Nc2c3ccc(Cl)cc3nc3c(C)cccc23)ccc1O
active: [1] 2.09% | [2] -31% | [3] -87% | [4] -48.6% | [5] -74.3% | [6] -79.8% | [7] -43.6% | [8] -96.5% | [9] -85.2% | [10] -88.5% | [11] -45.8% | [12] -41.8% | [19] -99.4% | [14] -62.4% | [15] -48.9% | [16] -96.5% | [18] -84.9%

c1ccc2c(Nc3cccc4ccccc34)cccc2c1
inactive: [1] 86.4% | [2] 11.2% | [3] 50% | [4] 46% | [5] 83.8% | [6] 72.7% | [7] 69.1% | [8] 56.9% | [9] 80.3% | [10] 30.3% | [11] 35.1% | [12] 15.8% | [19] 20.8% | [14] 32.1% | [16] 71% | [17] 23.7% | [18] 52.6% | [20] 61.5%

C=C1CC[C@@H]2[C@](C)(COC(C)=O)[C@H](OC(C)=O)CC[C@@]2(C)[C@@H]1CC(NCc1ccc(F)cc1)C1=CCOC1=O (stereo partly drawn)
inactive: [1] 69.8% | [2] 18.8% | [3] 65.1% | [4] 60.9% | [5] 80.6% | [6] 62.6% | [7] 96.1% | [8] 64.4% | [9] 45.8% | [10] 37.3% | [11] 37% | [12] 21.3% | [19] 58.1% | [14] 48% | [15] 20.8% | [16] 11.8% | [20] 77.8%
active: [18] 9.33%

Cc1ccc2c(c1)C(=O)c1c-2c(OCCCN(C)C)nc2ccccc12
inactive: [1] 34.3% | [5] 30.1% | [6] 30.8% | [7] 60% | [8] 14.4% | [9] 69.5% | [19] 38.5% | [15] 18.6% | [16] 28.5%
active: [2] -59.4% | [3] -71.7% | [4] -22.7% | [10] -82.2% | [11] -17.8% | [12] -33% | [17] -66% | [18] -71.9%

COC1/C=C\OC2(C)Oc3c(C)c(O)c4c(O)c(c(CN(C)CCO)c(O)c4c3C2=O)NC(=O)/C(C)=C\C=C/C(C)C(O)C(C)C(O)C(C)C(OC(C)=O)C1C (stereo not drawn)
inactive: [1] 116% | [2] 92.3% | [3] 84.2% | [4] 108% | [5] 98.5% | [6] 97.3% | [7] 113% | [8] 91.1% | [9] 105% | [10] 105% | [11] 104% | [12] 140% | [19] 83.2% | [14] 109% | [15] 97.2% | [16] 108% | [18] 94.9% | [20] 124%

CN1CCN(Cc2ccc(NC(=O)c3[nH]ncc3Nc3ncnc4c3CCC4)cc2)CC1
inactive: [7] 31.2% | [9] 37.7% | [10] 21.7% | [11] 13.7% | [14] 15.4%
active: [1] 5.56% | [2] 6.23% | [3] 4.81% | [4] -11.8% | [5] -49.7% | [6] 4.07% | [8] -37.8% | [12] 9.71% | [19] -22.6% | [15] 9.21% | [16] 9.53% | [18] 7.49% | [20] 5.62%

O=[N+]([O-])c1cccc(-c2nc3sccn3c2-c2ccnc(NCCCNS(=O)(=O)c3cccc(F)c3)n2)c1
inactive: [4] 47.6% | [5] 52% | [6] 11.8% | [8] 34.8% | [12] 21.3% | [13] 41.2% | [14] 39.8%
active: [1] 9.77% | [2] 4.26% | [3] -10.6% | [7] 5.83% | [9] -15.2% | [10] -1.16% | [11] 2.21% | [15] -14% | [16] -71.2% | [17] -37.8% | [18] -17.6% | [20] -4.71%

CN(C)c1ccc(/C=C(\C#N)c2nc3ccccc3s2)cc1
inactive: [1] 120% | [2] 119% | [3] 111% | [4] 106% | [5] 116% | [6] 102% | [7] 92.9% | [8] 100% | [9] 93.5% | [10] 110% | [11] 106% | [12] 100% | [19] 89.4% | [14] 106% | [15] 105% | [16] 98.4% | [18] 113% | [20] 119%

Nc1nc(SCc2ccccc2)c2ncn(C3CCCC3)c2n1
inactive: [1] 101% | [2] 104% | [3] 121% | [4] 106% | [5] 99.5% | [6] 121% | [7] 101% | [8] 91.2% | [9] 129% | [10] 129% | [12] 114% | [19] 126% | [15] 83.2% | [16] 94% | [17] 81.4%
active: [11] -58.9% | [18] 3.63%

COc1cc(C#N)cc(OC)c1OCCN(CCOc1c(OC)cc(C#N)cc1OC)S(=O)(=O)c1ccc(C)cc1
inactive: [1] 115% | [2] 94% | [3] 108% | [4] 112% | [5] 70.9% | [6] 107% | [7] 94.2% | [8] 105% | [9] 97.7% | [10] 99.7% | [11] 108% | [12] 111% | [19] 92.7% | [14] 103% | [16] 61.8% | [17] 96.8% | [18] 93.1% | [20] 118%

Nc1c(C(=O)Nc2cccc3c2OCCO3)sc2nc3c(cc12)CN(Cc1ccccc1)CC3
inactive: [1] 86% | [2] 20.1% | [3] 68.1% | [4] 66.4% | [5] 71.8% | [6] 74.2% | [7] 39.7% | [8] 65.2% | [9] 83% | [10] 54.6% | [11] 42.5% | [12] 35.3% | [13] 60.4% | [14] 56.9% | [15] 55.1% | [16] 60.8% | [17] 49.3% | [18] 53.2% | [20] 75.4%

C/C(Cc1ccc(Cl)cc1)=C(\c1ccc(OCCN2CCCCCC2)cc1)c1ccc(OC(=O)Cc2ccccc2)cc1
active: [2] 1.27% | [12] 9.8%
inactive: [1] 75.9% | [3] 69.5% | [4] 82.4% | [5] 53.6% | [6] 60.2% | [7] 90.4% | [8] 81.5% | [9] 89.3% | [10] 21.8% | [11] 32.6% | [13] 74.4% | [14] 42.5% | [15] 54.2% | [16] 84.1% | [17] 75.1% | [18] 78.3% | [20] 71.3%

Nc1c(C(=O)Nc2ccccc2)sc2nc3c(cc12)CN(CCc1ccccc1)CC3
inactive: [1] 98.3% | [2] 82.2% | [3] 95.7% | [4] 90.4% | [5] 121% | [6] 93.2% | [7] 103% | [8] 95.3% | [9] 110% | [10] 108% | [11] 107% | [12] 104% | [13] 95.4% | [14] 91.3% | [15] 88.1% | [16] 92.9% | [17] 86.4% | [18] 87.5% | [20] 106%

O=C1/C(=C/c2ccccc2)CN(CCC(=O)N2C/C(=C\c3ccccc3)C(=O)/C(=C/c3ccccc3)C2)C/C1=C\c1ccccc1
inactive: [1] 87.6% | [2] 11.6% | [3] 101% | [4] 75.2% | [5] 57.4% | [6] 66.6% | [7] 90.7% | [8] 90.9% | [9] 93.8% | [10] 52.4% | [11] 18.8% | [13] 52.9% | [15] 51.3% | [16] 60.5% | [17] 70.2% | [20] 91.9%
active: [12] -13.5% | [14] 8.91% | [18] -51.4%

O=C(Nc1nc(-c2ccccc2)cc(-c2ccc(Cl)cc2)n1)c1ccncc1
inactive: [1] 103% | [2] 93.5% | [3] 99.3% | [4] 94.8% | [5] 85.7% | [6] 94.5% | [7] 100% | [8] 102% | [9] 104% | [10] 104% | [11] 104% | [12] 96.8% | [13] 90.3% | [14] 93% | [15] 91.4% | [16] 102% | [17] 86.9% | [18] 91.7% | [20] 115%

Brc1cccc(-c2nc(-c3ccc4c(c3)OCCO4)co2)c1
inactive: [1] 88.2% [25 µM] | [2] 18.5% [25 µM] | [3] 50.2% [25 µM] | [4] 47.5% [25 µM] | [5] 66.2% [25 µM] | [6] 73.6% [25 µM] | [7] 52.4% [25 µM] | [8] 52.2% [25 µM] | [9] 87.3% [25 µM] | [10] 46% [25 µM] | [11] 34.5% [25 µM] | [12] 17.1% [25 µM] | [13] 63.1% [25 µM] | [14] 43.3% [25 µM] | [15] 74% [25 µM] | [16] 57.6% [25 µM] | [17] 44.6% [25 µM] | [18] 45.4% [25 µM] | [20] 72.9% [25 µM]
